Reference: publication PMC7862700, “An all-to-all approach to the identification of sequence-specific readers for epigenetic DNA modifications on cytosine”

Tests used:
Assay in all cases: DAPPL (digital affinity profiling via proximity ligation, sequencing); 10 mM Tris-HCl pH 7.5, 50 mM NaCl, 1 mM DTT, 4% glycerol, room temperature, 30 min; GST-TFs on glutathione beads, 16-mer random dsDNA library, 0.1% formaldehyde crosslink after washing; high values mean tight binding
Details in all cases: protein: recombinant; tags: N-terminal GST; dsDNA, one strand shown
[1] = target: T1, FLI1 (Homo sapiens, UniProt Q01543 1-452)
T1 sequence: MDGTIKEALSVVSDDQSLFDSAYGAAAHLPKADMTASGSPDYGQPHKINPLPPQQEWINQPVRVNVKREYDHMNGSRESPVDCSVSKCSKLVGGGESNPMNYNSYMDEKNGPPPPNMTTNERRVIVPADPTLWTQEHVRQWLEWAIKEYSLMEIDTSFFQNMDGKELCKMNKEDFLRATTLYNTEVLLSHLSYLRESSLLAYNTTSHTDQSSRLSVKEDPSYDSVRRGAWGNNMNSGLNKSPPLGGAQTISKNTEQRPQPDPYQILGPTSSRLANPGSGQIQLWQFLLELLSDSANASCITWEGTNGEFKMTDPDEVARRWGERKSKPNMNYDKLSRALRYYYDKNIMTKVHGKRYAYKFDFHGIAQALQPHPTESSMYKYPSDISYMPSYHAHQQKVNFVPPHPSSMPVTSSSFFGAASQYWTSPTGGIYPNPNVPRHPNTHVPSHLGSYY
Procedure, shortened: (§1)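 Human transcription factors were made in yeast as GST fusions, captured on glutathione beads and barcoded with DNA. With a tag-only sample included, the pool was incubated with 200 nmole of a random double-stranded 16-mer DNA library in Tris/NaCl/DTT/glycerol buffer at room temperature for 30 min, then crosslinked with 0.1% formaldehyde after washing, ligated by proximity, amplified and sequenced. For binding signal, each hexamer's read frequency for a factor is divided by its frequency for the tag-only sample.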

[2] = target: T2, ELK1 (Homo sapiens, UniProt P19419 1-428)
T2 sequence: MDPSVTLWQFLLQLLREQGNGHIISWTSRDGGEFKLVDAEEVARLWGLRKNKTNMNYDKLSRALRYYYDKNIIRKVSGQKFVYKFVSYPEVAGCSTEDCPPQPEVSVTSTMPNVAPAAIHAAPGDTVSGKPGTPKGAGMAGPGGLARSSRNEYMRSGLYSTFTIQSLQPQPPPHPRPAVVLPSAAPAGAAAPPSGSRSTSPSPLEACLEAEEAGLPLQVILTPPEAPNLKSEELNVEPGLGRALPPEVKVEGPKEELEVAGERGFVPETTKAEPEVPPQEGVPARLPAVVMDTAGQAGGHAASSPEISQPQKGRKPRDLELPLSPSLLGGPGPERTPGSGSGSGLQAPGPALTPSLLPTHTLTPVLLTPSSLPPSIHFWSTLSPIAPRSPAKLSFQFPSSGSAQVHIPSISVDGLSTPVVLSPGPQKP
Procedure, shortened: as §1

[3] = target: T3, GABPA (Homo sapiens, UniProt Q06546 1-454)
T3 sequence: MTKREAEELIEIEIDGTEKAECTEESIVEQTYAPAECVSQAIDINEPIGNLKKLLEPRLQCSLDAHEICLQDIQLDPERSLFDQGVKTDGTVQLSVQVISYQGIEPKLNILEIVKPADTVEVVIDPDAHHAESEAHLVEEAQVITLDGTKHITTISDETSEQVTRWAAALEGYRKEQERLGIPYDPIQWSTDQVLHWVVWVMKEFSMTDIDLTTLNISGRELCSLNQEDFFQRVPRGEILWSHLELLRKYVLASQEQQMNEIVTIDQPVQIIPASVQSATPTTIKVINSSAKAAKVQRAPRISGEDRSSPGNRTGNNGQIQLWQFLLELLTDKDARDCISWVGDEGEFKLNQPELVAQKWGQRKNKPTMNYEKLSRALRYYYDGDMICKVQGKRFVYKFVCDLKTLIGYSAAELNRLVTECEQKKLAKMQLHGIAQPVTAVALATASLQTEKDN
Procedure, shortened: as §1

[4] = target: T4, ERG (Homo sapiens, UniProt P11308 1-479)
T4 sequence: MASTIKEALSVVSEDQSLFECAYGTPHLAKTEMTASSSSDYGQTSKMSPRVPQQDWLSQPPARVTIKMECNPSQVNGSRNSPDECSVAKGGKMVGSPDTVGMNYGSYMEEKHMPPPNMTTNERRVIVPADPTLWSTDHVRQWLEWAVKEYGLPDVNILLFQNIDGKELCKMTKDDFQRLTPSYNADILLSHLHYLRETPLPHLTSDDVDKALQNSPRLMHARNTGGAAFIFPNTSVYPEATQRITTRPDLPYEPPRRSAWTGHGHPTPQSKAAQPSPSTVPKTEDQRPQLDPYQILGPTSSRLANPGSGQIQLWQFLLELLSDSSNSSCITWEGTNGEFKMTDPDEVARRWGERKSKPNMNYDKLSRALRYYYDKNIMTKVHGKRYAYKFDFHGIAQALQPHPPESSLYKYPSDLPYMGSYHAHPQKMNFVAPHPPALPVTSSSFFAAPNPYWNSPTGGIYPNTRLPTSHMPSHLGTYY
Procedure, shortened: as §1

[5] = target: ELF1 (Homo sapiens, UniProt P32519 1-619)
Chain of ELF1 (P32519 whole entry): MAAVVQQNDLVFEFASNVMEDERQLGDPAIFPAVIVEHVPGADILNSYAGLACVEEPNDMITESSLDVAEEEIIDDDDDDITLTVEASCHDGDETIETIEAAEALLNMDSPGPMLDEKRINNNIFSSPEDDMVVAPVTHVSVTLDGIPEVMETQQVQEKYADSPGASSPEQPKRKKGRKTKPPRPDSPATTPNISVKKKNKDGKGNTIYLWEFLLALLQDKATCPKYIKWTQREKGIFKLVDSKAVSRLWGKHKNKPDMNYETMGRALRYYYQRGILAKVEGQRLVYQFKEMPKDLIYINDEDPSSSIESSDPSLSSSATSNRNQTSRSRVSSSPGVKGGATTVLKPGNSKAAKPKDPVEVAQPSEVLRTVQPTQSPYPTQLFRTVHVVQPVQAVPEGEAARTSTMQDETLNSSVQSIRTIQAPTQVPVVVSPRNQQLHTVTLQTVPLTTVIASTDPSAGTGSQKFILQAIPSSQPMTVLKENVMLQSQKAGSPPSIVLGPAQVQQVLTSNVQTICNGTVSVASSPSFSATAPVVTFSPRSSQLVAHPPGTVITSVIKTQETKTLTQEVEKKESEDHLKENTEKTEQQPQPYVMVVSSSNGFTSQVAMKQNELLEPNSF
Procedure, shortened: as §1

[6] = target: T5, EHF (Homo sapiens, UniProt Q9NZC4 1-300)
T5 sequence: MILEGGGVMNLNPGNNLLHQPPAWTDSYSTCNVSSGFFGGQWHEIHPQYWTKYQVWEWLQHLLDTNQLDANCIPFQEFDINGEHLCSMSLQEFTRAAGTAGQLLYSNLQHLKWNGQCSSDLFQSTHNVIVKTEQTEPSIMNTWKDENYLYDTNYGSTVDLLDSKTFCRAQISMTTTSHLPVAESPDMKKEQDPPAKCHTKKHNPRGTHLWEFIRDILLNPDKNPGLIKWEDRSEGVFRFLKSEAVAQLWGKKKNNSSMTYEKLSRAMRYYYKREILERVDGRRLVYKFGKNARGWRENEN
Procedure, shortened: as §1

[7] = target: SPI1 (Homo sapiens, UniProt P17947 1-270)
Procedure, shortened: as §1

[8] = target: SPIB (Homo sapiens, UniProt Q01892 1-262)
Chain of SPIB (Q01892 whole entry): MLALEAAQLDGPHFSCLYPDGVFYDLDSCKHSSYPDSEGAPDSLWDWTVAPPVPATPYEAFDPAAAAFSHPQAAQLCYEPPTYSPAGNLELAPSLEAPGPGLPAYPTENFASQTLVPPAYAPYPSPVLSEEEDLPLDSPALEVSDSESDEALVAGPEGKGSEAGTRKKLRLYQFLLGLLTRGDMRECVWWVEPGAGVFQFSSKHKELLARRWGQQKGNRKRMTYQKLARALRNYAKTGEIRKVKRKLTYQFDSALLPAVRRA
Procedure, shortened: as §1

[9] = target: T6, ELK3 (Homo sapiens, UniProt P41970 1-407)
T6 sequence: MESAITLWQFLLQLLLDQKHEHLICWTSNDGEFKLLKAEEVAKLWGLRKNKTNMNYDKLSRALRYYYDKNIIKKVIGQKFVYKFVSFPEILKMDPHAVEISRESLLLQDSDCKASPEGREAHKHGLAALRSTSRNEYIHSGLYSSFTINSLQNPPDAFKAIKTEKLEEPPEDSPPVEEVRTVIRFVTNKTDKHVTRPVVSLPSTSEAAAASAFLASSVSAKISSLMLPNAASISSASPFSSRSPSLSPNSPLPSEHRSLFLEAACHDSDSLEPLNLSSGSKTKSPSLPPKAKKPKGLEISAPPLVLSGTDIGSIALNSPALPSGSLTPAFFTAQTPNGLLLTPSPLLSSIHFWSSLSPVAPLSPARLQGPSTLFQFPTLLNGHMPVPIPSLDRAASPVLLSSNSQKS
Procedure, shortened: as §1

Sequence	binding signal [1]	binding signal [2]	binding signal [3]	binding signal [4]	binding signal [5]	binding signal [6]	binding signal [7]	binding signal [8]	binding signal [9]
GATGTT	1.28 fold enrichment (6-mer frequency, TF over GST control)	1.34 fold enrichment (6-mer frequency, TF over GST control)	1.27 fold enrichment (6-mer frequency, TF over GST control)	1.28 fold enrichment (6-mer frequency, TF over GST control)	1.25 fold enrichment (6-mer frequency, TF over GST control)	1.32 fold enrichment (6-mer frequency, TF over GST control)	1.25 fold enrichment (6-mer frequency, TF over GST control)	1.2 fold enrichment (6-mer frequency, TF over GST control)	1.22 fold enrichment (6-mer frequency, TF over GST control)
GTTCTT	1.19 fold enrichment (6-mer frequency, TF over GST control)	1.22 fold enrichment (6-mer frequency, TF over GST control)	1.09 fold enrichment (6-mer frequency, TF over GST control)	1.19 fold enrichment (6-mer frequency, TF over GST control)	1.18 fold enrichment (6-mer frequency, TF over GST control)	1.08 fold enrichment (6-mer frequency, TF over GST control)	1.09 fold enrichment (6-mer frequency, TF over GST control)	1.17 fold enrichment (6-mer frequency, TF over GST control)	1.35 fold enrichment (6-mer frequency, TF over GST control)
TACCAC	1.2 fold enrichment (6-mer frequency, TF over GST control)	1.32 fold enrichment (6-mer frequency, TF over GST control)	1.18 fold enrichment (6-mer frequency, TF over GST control)	1.17 fold enrichment (6-mer frequency, TF over GST control)	1.32 fold enrichment (6-mer frequency, TF over GST control)	1.23 fold enrichment (6-mer frequency, TF over GST control)	1.24 fold enrichment (6-mer frequency, TF over GST control)	1.26 fold enrichment (6-mer frequency, TF over GST control)	1.14 fold enrichment (6-mer frequency, TF over GST control)
CTTAAA	1.12 fold enrichment (6-mer frequency, TF over GST control)	1.14 fold enrichment (6-mer frequency, TF over GST control)	1.24 fold enrichment (6-mer frequency, TF over GST control)	1.16 fold enrichment (6-mer frequency, TF over GST control)	1.22 fold enrichment (6-mer frequency, TF over GST control)	1.2 fold enrichment (6-mer frequency, TF over GST control)	1.22 fold enrichment (6-mer frequency, TF over GST control)	1.23 fold enrichment (6-mer frequency, TF over GST control)	1.08 fold enrichment (6-mer frequency, TF over GST control)
CTATGC	1.41 fold enrichment (6-mer frequency, TF over GST control)	1.56 fold enrichment (6-mer frequency, TF over GST control)	1.53 fold enrichment (6-mer frequency, TF over GST control)	1.39 fold enrichment (6-mer frequency, TF over GST control)	1.47 fold enrichment (6-mer frequency, TF over GST control)	1.31 fold enrichment (6-mer frequency, TF over GST control)	1.38 fold enrichment (6-mer frequency, TF over GST control)	1.48 fold enrichment (6-mer frequency, TF over GST control)	1.4 fold enrichment (6-mer frequency, TF over GST control)
TTTAAC	1.18 fold enrichment (6-mer frequency, TF over GST control)	1.16 fold enrichment (6-mer frequency, TF over GST control)	1.08 fold enrichment (6-mer frequency, TF over GST control)	1.13 fold enrichment (6-mer frequency, TF over GST control)	1.21 fold enrichment (6-mer frequency, TF over GST control)	1.1 fold enrichment (6-mer frequency, TF over GST control)	1.19 fold enrichment (6-mer frequency, TF over GST control)	1.14 fold enrichment (6-mer frequency, TF over GST control)	1.21 fold enrichment (6-mer frequency, TF over GST control)
GACTCT	1.3 fold enrichment (6-mer frequency, TF over GST control)	1.28 fold enrichment (6-mer frequency, TF over GST control)	1.37 fold enrichment (6-mer frequency, TF over GST control)	1.34 fold enrichment (6-mer frequency, TF over GST control)	1.37 fold enrichment (6-mer frequency, TF over GST control)	1.27 fold enrichment (6-mer frequency, TF over GST control)	1.2 fold enrichment (6-mer frequency, TF over GST control)	1.37 fold enrichment (6-mer frequency, TF over GST control)	1.2 fold enrichment (6-mer frequency, TF over GST control)
